System: HepG2
Assay: GSK_TCMDC: Percent inhibition of human HepG2 cell line. Test compounds present at 10uM.
Format: functional

Structure (SMILES)	Inhibition
COc1ccc(Oc2ccc(-c3c(O)cc(C)nc3C)cc2)cc1	0%
CC(CN1CCN(C)CC1)C(=O)Nc1ccc(-c2cccc(-c3nc4cc(C(F)(F)F)ccc4[nH]3)c2)cc1 (stereo not given)	16%
Cc1ccc(C)c(S(=O)(=O)Nc2ccc(Br)cc2C(=O)Nc2cccc(C(F)(F)F)c2)c1	56%
CN1CCCC(CN2CCN(Cc3cccc(-c4ccc(-c5nc6ccccc6[nH]5)cc4)c3)CC2)C1.O=C(O)C(F)(F)F (stereo not given)	73%
Cl.N=C(N)NN=Cc1ccc2c(ccc3ccccc32)c1	9%
Cc1cc(NC(=O)c2ccc(-c3ccccc3)cc2)no1	5%
Fc1ccc(-c2oc(C3CCN(CCc4ccc(-c5noc(=S)[nH]5)cc4)CC3)nc2COCC(F)(F)F)cc1	5%
O=C(NC1CCCCC1)c1csc(C2CCCN(C(=O)c3ccc(O)c(-c4cccc(C(F)(F)F)c4)c3)C2)n1 (stereo not given)	8%
CN1C(=C2SC(=Nc3ccc4ncccc4c3)N(Cc3ccccc3)C2=O)Sc2ccc(Cl)cc21	4%
Cc1c(CCNC(=O)CCCN2CC(C)CC(C)C2)c2ccccc2n1C.Cl (stereo not given)	8%
CC(C)(CN)c1nc(-c2ccc(Br)c(O)c2)c(-c2ccncc2)[nH]1.Cl	31%
Nc1oc2c(CN3CCCCCC3)c(O)ccc2c(=O)c1-c1nc2ccccc2s1	12%
Cc1cccc2nc(-c3ccc(-c4cccc(C(=O)N5CCCCC5C(C)O)c4)s3)[nH]c12 (stereo not given)	27%
Cc1cccc2nc(-c3ccc(-c4cccc(CN5CCCC5CN)c4)s3)[nH]c12.O=C(O)C(F)(F)F (stereo not given)	20%
CC[C@H]1CN2CCc3c([nH]c4ccccc34)[C@@H]2C[C@@H]1CC1c2cc(OC)c(OC)cc2CCN1C.Cl (stereo not given in full)	31%
COc1ccc(S(=O)(=O)N2CCOCC2)cc1NC(=O)c1cc2ccccc2o1	8%
CC(C)Sc1nc2c(c(=O)n1CCc1ccccc1)C1(CCCC1)Cc1ccccc1-2	0%
Br.CC1(C)NC(N)=NC(=N)N1OCCCc1c(Cl)cccc1Cl	71%
CCOC(=O)NC1=NC(C)(C)N(OCc2ccc(Cl)c(Cl)c2)C(NC(=O)OCC)=N1	65%
COc1ccccc1N(C)CCNc1cc(C)nc(Nc2ccccc2)n1	10%

Structure (SMILES)	Inhibition
COc1ccc2nccc([C@@H](O)CN3CCC(NCc4nc5cc(F)ccc5o4)CC3)c2c1.O=C(O)C(=O)O	14%
CC(C)=CCN1CCC(C(=O)Nc2ccc(-c3nc4ccccc4[nH]3)cc2)CC1	0%
N#Cc1c(N2CCN(c3ccc(F)cc3)CC2)nc(N)c2c(N)nc3c(c12)CC(=O)N3C1CC1	2%
Br.CC1(C)NC(=N)NC(=N)N1OCC=Cc1ccccc1	62%
O=C(NC1CCN(Cc2ccccc2)CC1)c1csc2nc(-c3ccc(Cl)cc3)cn12	19%
CC(C)[C@H](NC(=O)c1c(F)cccc1F)C(=O)Nc1ccc(Cc2nc3ccccc3s2)cc1	3%
COc1ccc(-c2cccc(NC(=O)c3cccc(Cl)c3)c2)cc1CN1CCCN(C)CC1.O=C(O)C(F)(F)F	20%
CC(C)CN1CCC(COc2ccc3ncn(-c4cc(O[C@H](C)c5ccccc5C(F)(F)F)c(C(N)=O)s4)c3c2)CC1	46%
COc1ccc(-c2ccc(NC(=O)c3ccc(Cl)cc3)cc2)cc1CN1CCCN(C)CC1.O=C(O)C(F)(F)F	27%
Cc1nc2ccccc2n1C1CC2CCC(C1)N2CCCC1(c2ccccc2)CCN(C(=O)OCc2ccccc2)CC1.O=CO (stereo not given)	46%
Cl.N=C(NCCCc1ccccc1)c1cccc(C(=N)NCCCc2ccccc2)n1	44%
O=C(NCC1CCC(C(=O)NCc2cccc(C(F)(F)F)c2)CC1)c1ccc(O)c(-c2ccc(Cl)c(Cl)c2)c1 (stereo not given)	5%
CC(=O)Nc1ccc(OCCCCN(Cc2ccccc2C(F)(F)F)c2ccc(C(F)(F)F)c(C#N)c2)c(Cl)c1	14%
Cc1ccc(Cc2c[nH]c(NCCSCc3ccc(CN(C)C)s3)nc2=O)cn1	3%
Nc1cnc(C#Cc2cc3ncnc(N(CCN4CCOCC4)c4ccc(OCc5cccc(F)c5)c(Cl)c4)c3s2)cn1	0%
O=C(NCCCCCN1CCC(c2c[nH]c3ccccc23)CC1)Nc1cccc(I)c1	70%
O=C(/C=C/c1ccc(C(F)(F)F)cc1)NCCCCCN1CCCN(C(=O)Nc2ccc(Cl)cc2)CC1	28%
Cc1cccc2nc(-c3ccc(-c4cccc(NC(=O)c5cccc(C(N)=O)c5)c4)cc3)[nH]c12	14%
CCSc1nc2sc3c(c2c(=O)n1-c1ccccc1)CCN(C)C3	16%
CCCN(Cc1ccc(C)cc1)Cc1cc(=O)c2cc(Cl)ccc2[nH]1	51%
